Data reported in PubChem BioAssay (EPA / NIEHS).
Inconclusive results are not listed. The source made the active and inactive calls. The calls were made as follows, unless noted: active = hit-call score of the fitted dose curve at least 0.9, where 1 is the maximum; inconclusive = response in the unintended direction; inactive = score below 0.9.

Assays:
[1] = biological target: human Peroxisome Proliferator-activated Receptor alpha (PPARa), PPARA (gene 5465) (UniProt Q07869); assay: ATG_PPARa_TRANS: Attagene TRANS-FACTORIAL HepG2 Assay for human Peroxisome Proliferator-activated Receptor alpha (PPARa) (AID 2283001);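 as to AC50: potency for gain of reporter signal over DMSO so agonist or activator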
Method in brief: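 HepG2 cells transiently transfected with multiplexed GAL4-UAS reporters driven by exogenous chimeric NR-Gal4 proteins; reporter mRNA measured after 24 h dosing. Read-out by RT-PCR, 6-FAM labelling, HpaI digestion and capillary electrophoresis; gain of signal versus DMSO.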

[2] = biological target: human Peroxisome Proliferator-activated Receptor delta (PPARd), PPARD (gene 5467) (UniProt Q03181); assay: ATG_PPARd_TRANS: Attagene TRANS-FACTORIAL HepG2 Assay for human Peroxisome Proliferator-activated Receptor delta (PPARd) (AID 2283002)
Method in brief: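 Fluorescence from capillary electrophoresis of labelled RT-PCR reporter fragments gives the signal; DMSO sets baseline. Cells: HepG2 transiently carrying GAL4-UAS reporter units plus chimeric nuclear receptor-Gal4 proteins, exposed to chemicals for 24 h.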

[3] = biological target: human Retinoic Acid Receptor beta (RARb), RARB (gene 5915) (UniProt P10826); assay: ATG_RARb_TRANS: Attagene TRANS-FACTORIAL HepG2 Assay for human Retinoic Acid Receptor beta (AID 2283004)
Method in brief: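 Transient transfection of HepG2 with multiple reporter units → chemical dosing, 24 h → total RNA isolation → RT with oligo(dT) → reporter-specific PCR, 6-FAM primer extension, HpaI digest → capillary electrophoresis. Positive direction vs DMSO control.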

[4] = biological target: Retinoic acid receptor alpha (Homo sapiens) (UniProt P10276); assay: ATG_RARa_TRANS: Attagene TRANS-FACTORIAL HepG2 Assay for human Retinoic Acid Receptor alpha (RARa) (AID 2283005)
Method in brief: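 HepG2 transiently transfected with multiplex GAL4-UAS reporter units including a human RARa–GAL4 chimera; 24 h compound exposure. Reporter mRNA quantified by RT-PCR, 6-FAM labeling and capillary electrophoresis; gain of signal versus DMSO.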

[5] = biological target: Peroxisome proliferator-activated receptor gamma (Homo sapiens) (UniProt P37231); assay: ATG_PPARg_TRANS: Attagene TRANS-FACTORIAL HepG2 Assay for human Peroxisome Proliferator-activated Receptor-gamma (PPARg) (AID 2283007)
Method in brief: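 Gain-of-signal endpoint relative to DMSO, derived from reporter mRNA levels quantified by RT-PCR and capillary electrophoresis. Cells were HepG2 transiently expressing a chimeric NR-Gal4 construct with GAL4-UAS reporters, exposed to chemicals for 24 h.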

[6] = biological target: human Retinoic Acid Receptor gamma (RARg), RARG (gene 5916) (UniProt P13631); assay: ATG_RARg_TRANS: Attagene TRANS-FACTORIAL HepG2 Assay for human Retinoic Acid Receptor gamma (RARg) (AID 2283009)
Method in brief: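 HepG2 transiently transfected with GAL4-UAS reporter units and chimeric NR-Gal4 constructs; 24 h compound exposure. Reporter mRNA quantified by RT-PCR, FAM labeling, HpaI digestion and capillary electrophoresis; gain-of-signal versus DMSO.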

[7] = biological target: Retinoic acid receptor RXR-alpha (Homo sapiens) (UniProt P19793); assay: ATG_RXRa_TRANS: Attagene TRANS-FACTORIAL HepG2 Assay for human Retinoid X Receptor alpha (RXRa) (AID 2283012)
Method in brief: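 HepG2 cells transiently transfected with GAL4-UAS reporter units and chimeric RXRa-Gal4 protein, treated 24 h. Reporter mRNA measured by RT-PCR, fluorescent labelling, HpaI digestion and capillary electrophoresis. Induction fitted against DMSO.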

[8] = biological target: human Retinoid X Receptor beta (RXRb), RXRB (gene 6257) (UniProt P28702); assay: ATG_RXRb_TRANS: Attagene TRANS-FACTORIAL HepG2 Assay for human Retinoid X Receptor beta (RXRb) (AID 2283013)
Method in brief: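 HepG2 cells were transiently transfected with multiplexed GAL4-UAS reporters and a chimeric RXRb-Gal4 construct, then exposed for 24 h. Reporter mRNA was quantified by RT-PCR, FAM labeling, HpaI digestion and capillary electrophoresis; gain of signal was scored against DMSO.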

[9] = biological target: human RAR-related Orphan Receptor gamma (RORg), RORC (gene 6097) (UniProt P51449); assay: ATG_RORg_TRANS: Attagene TRANS-FACTORIAL HepG2 Assay for human RAR-related Orphan Receptor gamma (RORg) (AID 2283011)
Method in brief: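 First, HepG2 liver cells were transfected with GAL4-UAS-driven reporter constructs and the RORg-Gal4 fusion. Next, they were treated with chemical for 24 h. Finally, reporter mRNA was quantified by RT-PCR and capillary electrophoresis, with upward activity fitted against DMSO.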

[10] = biological target: human Thyroid Receptor alpha (THRa1), THRA (gene 7067) (UniProt P10827); assay: ATG_THRa1_TRANS: Attagene TRANS-FACTORIAL HepG2 Assay for human Thyroid Receptor alpha (THRa1) (AID 2283014)
Method in brief: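 Reporter transcript induction, read by capillary electrophoresis of 6-FAM-labelled RT-PCR products, reflects activity of a transfected THRa1-Gal4 fusion in HepG2 liver cells. Cells were dosed for 24 h; activity was fitted in the positive direction against DMSO.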

[11] = biological target: human RAR-related Orphan Receptor beta (RORb), RORB (gene 6096) (UniProt Q92753); assay: ATG_RORb_TRANS: Attagene TRANS-FACTORIAL HepG2 Assay for human RAR-related Orphan Receptor beta (RORb) (AID 2283010)
Method in brief: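 HepG2 cells transiently transfected with GAL4-UAS reporter units expressing chimeric NR-Gal4 protein; reporter mRNA measured 24 h after dosing by RT-PCR, 6-FAM labelling and capillary electrophoresis. Gain-of-signal fitted relative to DMSO baseline.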

[12] = read-out: Intercellular Adhesion Molecule 1 (ICAM1), ICAM1 (gene 3383); assay: BSK_3C_ICAM1: BioMAP Diversity Plus: 3C Assay for Intercellular Adhesion Molecule 1 (ICAM1) Biomarker Activity (AID 2283003; active = hit-call score of the fitted dose curve at least 0.9, where 1 is the maximum; inactive = score below 0.9); settings: primary human endothelial cells (HUVEC); actives raise or lower the signal
Method in brief: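 HUVEC primary cells stimulated under 3C conditions; ICAM1 measured by ELISA 24 h after compound dosing. Curves fitted bidirectionally against the DMSO baseline. Overt cytotoxicity checked by SRB staining of parallel cultures.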

[13] = biological target: Nuclear receptor subfamily 1 group I member 2 (Homo sapiens) (UniProt O75469); assay: ATG_PXR_TRANS: Attagene TRANS-FACTORIAL HepG2 Assay for human Pregnane X Receptor (PXR) (AID 2283008)
Method in brief: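 HepG2 cells transiently transfected with GAL4-UAS reporter units and PXR-Gal4 chimera, exposed 24 h. Reporter mRNA quantified by RT-PCR, fluorescent labelling, HpaI digestion and capillary electrophoresis; gain of signal vs DMSO.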

[14] = read-out: E-selectin (Homo sapiens) (UniProt P16581); assay: BSK_3C_Eselectin: BioMAP Diversity Plus: 3C Assay for Eselectin Biomarker Activity (AID 2283015; active = hit-call score of the fitted dose curve at least 0.9, where 1 is the maximum; inactive = score below 0.9); settings: primary human endothelial cells (HUVEC); actives raise or lower the signal
Method in brief: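 ELISA read-out of E-selectin on endothelial monolayers after 24 h chemical treatment. Human umbilical vein primary cells served as the system, with DMSO defining baseline activity for bidirectional fitting.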

[15] = read-out: Interleukin-1 alpha (IL1a), IL1A (gene 3552); assay: BSK_BE3C_IL1a: BioMAP Diversity Plus: BE3C Assay for Interleukin-1 alpha (IL1a) Biomarker Activity (AID 2283016; active = hit-call score of the fitted dose curve at least 0.9, where 1 is the maximum; inactive = score below 0.9); settings: primary human bronchial epithelial cells; actives raise or lower the signal
Method in brief: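 Human primary bronchial epithelial cells, 24 h chemical exposure; IL-1a quantified by ELISA, fitted bidirectionally against DMSO. Cytotoxicity assessed in parallel by SRB total-protein staining at the time of measurement.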

[16] = read-out: Monocyte Chemoattractant Protein-1 (MCP1), CCL2 (gene 6347); assay: BSK_3C_MCP1: BioMAP Diversity Plus: 3C Assay for Monocyte Chemoattractant Protein-1 (MCP1) Biomarker Activity (AID 2283017; active = hit-call score of the fitted dose curve at least 0.9, where 1 is the maximum; inactive = score below 0.9); settings: primary human endothelial cells (HUVEC); actives raise or lower the signal
Method in brief: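 ELISA read-out of MCP-1 from human umbilical vein endothelial cell cultures harvested 24 h post-dosing. Gain or loss of signal was fitted relative to DMSO.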

[17] = read-out: Monocyte Chemoattractant Protein-1 (MCP1), CCL2 (gene 6347); assay: BSK_4H_MCP1: BioMAP Diversity Plus: 4H Assay for Monocyte Chemoattractant Protein-1 (MCP1) Biomarker Activity (AID 2283018; active = hit-call score of the fitted dose curve at least 0.9, where 1 is the maximum; inactive = score below 0.9); settings: primary human endothelial cells (HUVEC); actives raise or lower the signal
Method in brief: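 Human umbilical vein endothelial cells (4H system) exposed to chemicals for 24 h in 96-well format. MCP-1 measured by ELISA; bidirectional fitting against DMSO, with SRB total-protein staining in parallel cultures for cytotoxicity.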

[18] = read-out: Human Leukocyte Antigen - DR isotype (HLADR), HLA-DRA (gene 3122); assay: BSK_3C_HLADR: BioMAP Diversity Plus: 3C Assay for Human Leukocyte Antigen - DR isotype (HLADR) Biomarker Activity (AID 2283019; active = hit-call score of the fitted dose curve at least 0.9, where 1 is the maximum; inactive = score below 0.9); settings: primary human endothelial cells (HUVEC); actives raise or lower the signal
Method in brief: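 ELISA readout of surface HLA-DR on human umbilical vein endothelium, taken 24 h after chemical treatment. Gain- and loss-of-signal were both fitted relative to DMSO.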

[19] = read-out: Interleukin-8 (IL8), CXCL8 (gene 3576); assay: BSK_3C_IL8: BioMAP Diversity Plus: 3C Assay for Interleukin-8 (IL8) Biomarker Activity (AID 2283020; active = hit-call score of the fitted dose curve at least 0.9, where 1 is the maximum; inactive = score below 0.9); settings: primary human endothelial cells (HUVEC); actives raise or lower the signal
Method in brief: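 Primary human umbilical vein endothelial cells were dosed for 24 h. IL-8 was quantified by ELISA and fitted bidirectionally against DMSO. Cytotoxicity was assessed in parallel cultures by SRB staining at 560 nm.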

[20] = BSK_3C_Proliferation: Cell Proliferation Assessment in the BioMAP Diversity Plus: 3C Assay (AID 2283006; active = hit-call score of the fitted dose curve at least 0.9, where 1 is the maximum; inactive = score below 0.9;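 also: potency may reflect either rise or fall in cell number versus DMSO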); settings: primary human endothelial cells (HUVEC)
Method in brief: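 Subconfluent HUVEC (3C system) cultured with chemical; relative cell number read at 48 h by sulforhodamine B total-protein staining (0.1% SRB after 10% TCA fixation, 560 nm). Bidirectional fit relative to DMSO.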

Measured: AC50

Chain of human Retinoic Acid Receptor beta (RARb), RARB (gene 5915) (P10826 whole entry, looked up): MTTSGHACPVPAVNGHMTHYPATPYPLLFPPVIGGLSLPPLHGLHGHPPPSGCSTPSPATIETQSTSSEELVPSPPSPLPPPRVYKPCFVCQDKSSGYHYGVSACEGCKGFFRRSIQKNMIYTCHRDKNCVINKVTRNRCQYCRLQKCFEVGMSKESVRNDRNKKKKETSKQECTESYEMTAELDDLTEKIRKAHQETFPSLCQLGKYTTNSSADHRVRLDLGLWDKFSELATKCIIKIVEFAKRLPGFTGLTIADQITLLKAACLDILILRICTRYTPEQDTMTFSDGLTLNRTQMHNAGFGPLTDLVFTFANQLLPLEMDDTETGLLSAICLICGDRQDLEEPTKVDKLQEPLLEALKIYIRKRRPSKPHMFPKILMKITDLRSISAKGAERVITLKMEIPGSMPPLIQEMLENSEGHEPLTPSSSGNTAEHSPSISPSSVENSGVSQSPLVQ
Chain of human Peroxisome Proliferator-activated Receptor delta (PPARd), PPARD (gene 5467) (Q03181 whole entry, looked up, the tested form may be a part): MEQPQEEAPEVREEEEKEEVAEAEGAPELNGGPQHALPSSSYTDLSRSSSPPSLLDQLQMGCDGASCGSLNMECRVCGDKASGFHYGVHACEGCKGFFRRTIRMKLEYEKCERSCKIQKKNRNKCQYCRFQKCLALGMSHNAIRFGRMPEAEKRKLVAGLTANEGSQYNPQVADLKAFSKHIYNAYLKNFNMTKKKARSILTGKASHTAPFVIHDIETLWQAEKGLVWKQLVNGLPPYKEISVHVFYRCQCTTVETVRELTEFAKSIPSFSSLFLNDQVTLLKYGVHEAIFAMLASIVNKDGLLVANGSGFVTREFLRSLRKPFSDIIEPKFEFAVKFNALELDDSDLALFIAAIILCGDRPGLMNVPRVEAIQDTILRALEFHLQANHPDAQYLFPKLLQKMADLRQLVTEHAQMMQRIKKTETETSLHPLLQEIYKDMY
Chain of Nuclear receptor subfamily 1 group I member 2 (Homo sapiens) (O75469 whole entry, looked up, the tested form may be a part): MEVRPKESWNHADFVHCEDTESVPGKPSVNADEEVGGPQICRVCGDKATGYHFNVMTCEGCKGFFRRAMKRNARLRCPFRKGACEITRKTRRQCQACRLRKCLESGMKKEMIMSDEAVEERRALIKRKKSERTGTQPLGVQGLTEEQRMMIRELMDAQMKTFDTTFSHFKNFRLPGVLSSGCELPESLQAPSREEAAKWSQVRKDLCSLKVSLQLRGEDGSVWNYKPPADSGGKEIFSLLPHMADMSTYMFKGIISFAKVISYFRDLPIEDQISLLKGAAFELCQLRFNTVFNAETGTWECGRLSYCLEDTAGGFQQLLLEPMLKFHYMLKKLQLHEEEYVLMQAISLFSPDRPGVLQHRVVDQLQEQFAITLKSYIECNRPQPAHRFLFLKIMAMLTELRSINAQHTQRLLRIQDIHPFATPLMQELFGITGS
Chain of human Retinoic Acid Receptor gamma (RARg), RARG (gene 5916) (P13631 whole entry, looked up, the tested form may be a part): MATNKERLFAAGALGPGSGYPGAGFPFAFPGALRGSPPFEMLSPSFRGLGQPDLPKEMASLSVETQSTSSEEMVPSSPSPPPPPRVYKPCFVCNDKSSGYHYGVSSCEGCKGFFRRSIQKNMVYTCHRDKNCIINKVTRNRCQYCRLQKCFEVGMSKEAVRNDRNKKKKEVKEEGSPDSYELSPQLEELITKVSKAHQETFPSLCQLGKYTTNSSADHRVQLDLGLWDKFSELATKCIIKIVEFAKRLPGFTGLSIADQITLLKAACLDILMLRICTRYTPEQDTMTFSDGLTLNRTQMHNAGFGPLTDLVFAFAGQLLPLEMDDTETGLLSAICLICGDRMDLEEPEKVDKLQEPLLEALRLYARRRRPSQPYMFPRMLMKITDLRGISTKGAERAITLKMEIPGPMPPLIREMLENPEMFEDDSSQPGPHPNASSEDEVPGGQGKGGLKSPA
Chain of human Peroxisome Proliferator-activated Receptor alpha (PPARa), PPARA (gene 5465) (Q07869 whole entry, looked up, the tested form may be a part): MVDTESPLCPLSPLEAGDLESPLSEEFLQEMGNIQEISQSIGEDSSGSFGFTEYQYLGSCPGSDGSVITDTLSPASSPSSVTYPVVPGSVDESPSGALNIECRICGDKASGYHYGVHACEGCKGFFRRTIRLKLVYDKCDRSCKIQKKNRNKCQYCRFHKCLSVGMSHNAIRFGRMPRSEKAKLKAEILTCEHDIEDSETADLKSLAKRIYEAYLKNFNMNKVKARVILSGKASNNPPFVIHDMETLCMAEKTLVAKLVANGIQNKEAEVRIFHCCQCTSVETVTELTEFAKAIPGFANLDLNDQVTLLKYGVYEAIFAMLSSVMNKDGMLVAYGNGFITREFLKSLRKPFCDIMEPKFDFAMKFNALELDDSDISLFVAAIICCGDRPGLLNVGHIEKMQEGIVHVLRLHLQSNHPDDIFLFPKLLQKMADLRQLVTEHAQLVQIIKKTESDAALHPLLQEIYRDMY
Chain of human Thyroid Receptor alpha (THRa1), THRA (gene 7067) (P10827 whole entry, looked up, the tested form may be a part): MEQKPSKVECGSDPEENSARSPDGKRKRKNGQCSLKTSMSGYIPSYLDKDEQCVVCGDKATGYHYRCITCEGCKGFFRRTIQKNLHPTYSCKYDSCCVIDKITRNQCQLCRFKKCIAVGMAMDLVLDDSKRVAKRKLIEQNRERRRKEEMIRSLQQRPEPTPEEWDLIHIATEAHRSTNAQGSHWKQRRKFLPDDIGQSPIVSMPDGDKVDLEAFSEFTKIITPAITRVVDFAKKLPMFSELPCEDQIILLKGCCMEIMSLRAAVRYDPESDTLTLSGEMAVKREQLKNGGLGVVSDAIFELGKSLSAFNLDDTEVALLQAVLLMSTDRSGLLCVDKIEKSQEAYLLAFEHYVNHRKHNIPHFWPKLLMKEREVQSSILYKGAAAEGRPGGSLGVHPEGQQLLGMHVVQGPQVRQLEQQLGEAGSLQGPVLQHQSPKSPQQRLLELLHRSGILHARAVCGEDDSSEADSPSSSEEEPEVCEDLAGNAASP
Chain of Retinoic acid receptor alpha (Homo sapiens) (P10276 whole entry, looked up, the tested form may be a part): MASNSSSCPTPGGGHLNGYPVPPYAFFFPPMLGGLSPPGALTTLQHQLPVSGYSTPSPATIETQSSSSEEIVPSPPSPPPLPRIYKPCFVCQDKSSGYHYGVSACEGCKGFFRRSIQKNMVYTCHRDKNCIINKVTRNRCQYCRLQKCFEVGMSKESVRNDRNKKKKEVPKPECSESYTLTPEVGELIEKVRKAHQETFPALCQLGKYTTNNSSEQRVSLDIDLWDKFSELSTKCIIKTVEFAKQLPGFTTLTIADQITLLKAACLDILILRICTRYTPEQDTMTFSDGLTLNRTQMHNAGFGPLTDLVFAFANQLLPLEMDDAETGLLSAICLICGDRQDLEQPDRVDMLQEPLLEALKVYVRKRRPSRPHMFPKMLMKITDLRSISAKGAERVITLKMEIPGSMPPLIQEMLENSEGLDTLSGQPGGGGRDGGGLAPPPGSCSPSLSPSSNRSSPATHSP
Chain of Retinoic acid receptor RXR-alpha (Homo sapiens) (P19793 whole entry, looked up, the tested form may be a part): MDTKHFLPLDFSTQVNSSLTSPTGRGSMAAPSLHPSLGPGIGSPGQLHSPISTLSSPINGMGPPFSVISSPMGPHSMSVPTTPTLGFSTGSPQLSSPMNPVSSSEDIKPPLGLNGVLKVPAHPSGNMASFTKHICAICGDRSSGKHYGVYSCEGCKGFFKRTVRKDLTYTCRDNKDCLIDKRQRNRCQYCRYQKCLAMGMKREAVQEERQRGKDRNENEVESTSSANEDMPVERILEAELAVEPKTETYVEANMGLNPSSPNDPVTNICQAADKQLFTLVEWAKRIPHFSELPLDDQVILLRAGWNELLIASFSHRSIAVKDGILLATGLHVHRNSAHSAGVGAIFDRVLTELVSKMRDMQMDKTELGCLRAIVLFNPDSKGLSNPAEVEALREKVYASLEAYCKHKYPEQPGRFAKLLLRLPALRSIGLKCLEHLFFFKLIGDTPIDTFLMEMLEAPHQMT
Chain of E-selectin (Homo sapiens) (P16581 whole entry, looked up): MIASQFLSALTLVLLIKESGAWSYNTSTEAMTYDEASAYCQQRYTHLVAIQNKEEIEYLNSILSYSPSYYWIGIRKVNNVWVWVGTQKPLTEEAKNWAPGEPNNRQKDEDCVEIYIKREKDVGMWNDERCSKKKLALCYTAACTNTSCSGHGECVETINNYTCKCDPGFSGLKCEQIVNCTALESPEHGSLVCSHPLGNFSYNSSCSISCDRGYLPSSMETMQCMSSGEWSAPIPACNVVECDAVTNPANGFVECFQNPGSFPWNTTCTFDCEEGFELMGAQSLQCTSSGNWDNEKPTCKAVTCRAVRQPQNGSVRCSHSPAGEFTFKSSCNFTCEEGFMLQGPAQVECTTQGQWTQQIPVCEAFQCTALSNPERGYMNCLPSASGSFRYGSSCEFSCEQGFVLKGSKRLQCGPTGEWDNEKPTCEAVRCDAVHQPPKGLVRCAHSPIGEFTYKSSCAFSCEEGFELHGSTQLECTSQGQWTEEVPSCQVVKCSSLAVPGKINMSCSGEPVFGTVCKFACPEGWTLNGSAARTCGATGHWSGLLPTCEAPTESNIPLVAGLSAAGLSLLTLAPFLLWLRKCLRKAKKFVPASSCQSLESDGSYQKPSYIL
Chain of human Retinoid X Receptor beta (RXRb), RXRB (gene 6257) (P28702 whole entry, looked up, the tested form may be a part): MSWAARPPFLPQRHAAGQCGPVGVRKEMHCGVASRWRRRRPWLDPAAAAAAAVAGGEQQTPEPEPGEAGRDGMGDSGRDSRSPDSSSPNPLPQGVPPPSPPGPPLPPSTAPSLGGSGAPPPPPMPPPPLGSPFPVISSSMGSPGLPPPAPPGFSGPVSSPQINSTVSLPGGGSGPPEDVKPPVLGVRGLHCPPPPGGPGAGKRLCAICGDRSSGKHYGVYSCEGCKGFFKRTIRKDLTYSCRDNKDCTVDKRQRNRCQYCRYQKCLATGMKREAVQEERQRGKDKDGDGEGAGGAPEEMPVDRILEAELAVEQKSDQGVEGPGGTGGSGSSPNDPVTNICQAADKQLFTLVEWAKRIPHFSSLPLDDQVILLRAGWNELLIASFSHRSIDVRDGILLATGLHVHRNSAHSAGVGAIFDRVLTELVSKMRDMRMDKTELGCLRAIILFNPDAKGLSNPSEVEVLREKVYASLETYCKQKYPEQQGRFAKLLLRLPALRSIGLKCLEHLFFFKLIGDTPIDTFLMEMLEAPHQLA

CCCCCCCCCCCC(=O)OC[C@@H](O)[C@H]1OC[C@H](O)[C@H]1O
inactive: [1] | [2] | [3] | [4] | [5] | [6] | [7] | [8]

CCCCC(CC)COC(C)=O (stereo unspecified)
inactive: [1] | [2] | [3] | [4] | [6] | [9] | [8] | [10]

[O-]n1ccccc1=S.[O-]n1ccccc1=S.[Zn+2]
inactive: [1] | [2] | [3] | [4] | [5] | [11] | [9] | [8]

C=C(C)C(=O)OCCOCCOCCOCCOC(=O)C(=C)C
inactive: [1] | [2] | [12] | [13] | [9] | [14] | [15] | [16] | [17] | [18] | [19]

Nc1ccc2cc(S(=O)(=O)O)cc(O)c2c1N=Nc1ccccc1C(F)(F)F
inactive: [1] | [2] | [3] | [4] | [5] | [13] | [11] | [10]
active: [8] 14.8 µM

NCCNc1cccc2ccccc12
inactive: [2] | [3] | [4] | [13] | [6] | [11] | [7] | [8] | [10]
active: [1] 150 µM | [5] 125 µM

O=[N+]([O-])c1ccc(O)cc1C(F)(F)F
inactive: [1] | [2] | [3] | [4] | [13] | [6] | [11] | [9] | [8] | [10]
active: [5] 38.7 µM

IC(I)I
not listed: [7] | [8] | [20]
inactive: all other assays above

O=C1OC2(c3ccccc31)c1ccc(O)c(Br)c1Oc1c2ccc(O)c1Br
active: [20] 9.61 µM | [13] 57 µM | [14] 24.7 µM | [15] 9.21 µM | [16] 20 µM | [17] 25.4 µM | [18] 20 µM | [19] 24.4 µM
not listed: [3] | [8]
inactive: all other assays above
